Results: PubChem BioAssay AID1159580 (chemical genetic matrix, 2015)
In all, about 5,500 compounds went through this assay and about 2,000 (36%) were called active. Inconclusive results (about 18%) are left out. Rule as the data show it: active = normalized growth mostly below about 0.91 (no sharp cut-off); inconclusive = no clear call, values can overlap the other calls; inactive = mostly above about 0.92. The list shows a part of the results.

Assay: chemical genetic growth profiling, strain panel (AID 1159580);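 also: tested at 20 µM; growth read once vehicle control cultures reached saturation at 30 °C; 1 = growth at the plate median or of vehicle wells; lower values mean less growth of the strain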
Conditions: S. cerevisiae deletion strains, growth OD
[1] = locus YAR019C, strain CDC15, hits give low values
[2] = locus YBL105C, strain PKC1, hits give low values
[3] = locus YBR135W, strain CKS1, hits give low values
[4] = locus YBR136W, strain MEC1, hits give low values
[5] = locus YBR160W, strain CDC28, hits give low values
[6] = locus YDL017W, strain CDC7, hits give low values
[7] = locus YDL028C, strain MPS1, hits give low values
[8] = locus YDL101C, strain DUN1, hits give low values
[9] = locus YDL108W, strain KIN28, hits give low values
[10] = locus YDL132W, strain cdc53, hits give low values
[11] = locus YDL214C, strain PRR2, hits give low values
[12] = locus YDR052C, strain DBF4, hits give low values
[13] = locus YDR054C, strain cdc34, hits give low values
[14] = locus YDR226W, strain ADK1, hits give low values
[15] = locus YDR477W, strain SNF1, hits give low values
[16] = locus YER123W, strain YCK3, hits give low values
[17] = locus YER133W, strain GLC7, hits give low values
[18] = locus YFL009W, strain cdc4, hits give low values
[19] = locus YFL029C, strain CAK1, hits give low values
[20] = locus YFR003C, strain YPI1, hits give low values
[21] = locus YFR019W, strain FAB1, hits give low values
[22] = locus YFR028C, strain CDC14, hits give low values
[23] = locus YGR040W, strain KSS1, hits give low values
[24] = locus YGR052W, strain FMP48, hits give low values
[25] = locus YGR092W, strain DBF2, hits give low values
[26] = locus YHR030C, strain SLT2, hits give low values
[27] = locus YHR079C, strain IRE1, hits give low values
[28] = locus YHR082C, strain KSP1, hits give low values
[29] = locus YHR205W, strain SCH9, hits give low values
[30] = locus YIL147C, strain SLN1, hits give low values
[31] = locus YJL095W, strain BCK1, hits give low values
[32] = locus YJL128C, strain PBS2, hits give low values
[33] = locus YJL157C, strain FAR1, hits give low values
[34] = locus YJR016C, strain ILV3, hits give low values
[35] = locus YJR066W, strain TOR1 (second series), hits give low values
[36] = locus YJR066W, strain TOR1, hits give low values
[37] = locus YKL048C, strain ELM1, hits give low values
[38] = locus YKL067W, strain YNK1, hits give low values
[39] = locus YKL101W, strain HSL1, hits give low values
[40] = locus YKL193C, strain SDS22, hits give low values
[41] = locus YKL203C, strain TOR2, hits give low values
[42] = locus YLR113W, strain HOG1, hits give low values
[43] = locus YLR133W, strain CKI1, hits give low values
[44] = locus YLR403W, strain SFP1, hits give low values
[45] = locus YML070W, strain DAK1, hits give low values
[46] = locus YMR001C, strain CDC5, hits give low values
[47] = locus YMR205C, strain PFK2 (second series), hits give low values
[48] = locus YMR277W, strain FCP1, hits give low values
[49] = locus YNL006W, strain LST8, hits give low values
[50] = locus YNL020C, strain ARK1, hits give low values
[51] = locus YNL161W, strain CBK1, hits give low values
[52] = locus YNL183C, strain NPR1, hits give low values
[53] = locus YNL207W, strain RIO2, hits give low values
[54] = locus YNL222W, strain SSU72, hits give low values
[55] = locus YNL307C, strain MCK1 (second series), hits give low values
[56] = locus YOL078W, strain AVO1, hits give low values
[57] = locus YOL136C, strain PFK27, hits give low values
[58] = locus YOR061W, strain CKA2, hits give low values
[59] = locus YOR119C, strain RIO1, hits give low values
[60] = locus YOR231W, strain MKK1, hits give low values
[61] = locus YOR329C, strain SCD5, hits give low values
[62] = locus YPL031C, strain PHO85, hits give low values
[63] = locus YPL153C, strain RAD53, hits give low values
[64] = locus YPL204W, strain HRR25, hits give low values
[65] = locus YPL209C, strain IPL1, hits give low values
[66] = locus YPL256C, strain CLN2, hits give low values
[67] = locus YPR025C, strain CCL1, hits give low values
[68] = locus YPR106W, strain ISR1, hits give low values
[69] = locus YPR111W, strain DBF20, hits give low values
[70] = strain NNK1, hits give low values
[71] = strain TSCII, hits give low values

Measured: normalized growth

N#C/C(=N/Nc1cccc(C(F)(F)F)c1)C(=O)c1csc(-c2cccnc2)n1
inactive: [1] 0.96 | [2] 0.958 | [3] 0.955 | [4] 0.962 | [5] 0.961 | [6] 0.96 | [7] 0.962 | [8] 0.964 | [9] 0.963 | [10] 0.964 | [11] 0.83 | [12] 0.945 | [13] 0.939 | [14] 0.963 | [15] 0.762 | [17] 0.883 | [18] 0.96 | [19] 0.955 | [20] 0.961 | [22] 0.967 | [23] 0.832 | [29] 0.75 | [30] 0.96 | [32] 0.923 | [33] 0.802 | [34] 0.954 | [38] 0.854 | [40] 0.959 | [41] 0.763 | [44] 0.776 | [46] 0.964 | [47] 0.807 | [48] 0.955 | [49] 0.961 | [51] 0.956 | [53] 0.941 | [54] 0.96 | [56] 0.955 | [58] 0.85 | [59] 0.838 | [61] 0.966 | [65] 0.957 | [67] 0.956 | [68] 0.971 | [69] 0.958 | [70] 0.95 | [71] 0.954
active: [16] 0.56 | [21] 0.364 | [24] 0.566 | [25] 0.297 | [26] 0.115 | [27] 0.139 | [28] 0.292 | [31] 0.232 | [35] 0.578 | [36] 0.343 | [37] 0.632 | [39] 0.534 | [42] 0.34 | [43] 0.711 | [45] 0.578 | [50] 0.626 | [52] 0.46 | [55] 0.461 | [57] 0.529 | [60] 0.198 | [62] 0.484 | [63] 0.317 | [64] 0.464 | [66] 0.236

CS/C(Nc1cccc(C(F)(F)F)c1)=C(/C#N)S(=O)(=O)c1ccc(Cl)cc1
inactive: [1] 0.951 | [2] 0.945 | [3] 0.953 | [4] 0.941 | [5] 0.948 | [6] 0.948 | [7] 0.957 | [8] 0.953 | [9] 0.949 | [10] 0.953 | [11] 0.96 | [12] 0.932 | [13] 0.946 | [14] 0.931 | [15] 0.963 | [16] 0.941 | [17] 0.971 | [18] 0.942 | [19] 0.934 | [20] 0.944 | [21] 0.957 | [22] 0.948 | [23] 0.947 | [24] 0.943 | [25] 0.937 | [26] 0.996 | [27] 0.987 | [28] 1.01 | [29] 0.914 | [30] 0.953 | [31] 0.916 | [32] 0.935 | [33] 0.954 | [34] 0.944 | [35] 0.95 | [36] 0.988 | [37] 0.946 | [38] 0.972 | [39] 0.954 | [40] 0.951 | [41] 1 | [42] 0.882 | [43] 0.945 | [44] 0.925 | [45] 0.962 | [46] 0.948 | [47] 0.978 | [48] 0.956 | [49] 0.958 | [50] 0.943 | [51] 0.94 | [52] 0.992 | [53] 0.936 | [54] 0.957 | [55] 0.926 | [56] 0.951 | [57] 0.915 | [58] 0.985 | [59] 1.01 | [60] 0.94 | [61] 0.951 | [62] 0.956 | [63] 0.973 | [64] 0.911 | [65] 0.943 | [66] 0.981 | [67] 0.946 | [68] 0.954 | [69] 0.949 | [70] 0.947 | [71] 0.942
